Laboratory results taken from PubChem BioAssay (EPA / NIEHS).
Results filed as inconclusive are left out. Calls of active or inactive are those of the source. The calls were made as follows, unless noted: active = hit-call score of the fitted dose curve at least 0.9, where 1 is the maximum; inactive = score below 0.9.

Legend:
[1] = biological target: Nuclear respiratory factor 1 (Homo sapiens) (UniProt Q16656); assay: ATG_NRF1_CIS: Attagene CIS-FACTORIAL HepG2 Assay for human Nuclear Respiratory Factor 1 (NRF1) Orphan Gene (AID 2282987); conditions: HepG2 NRF1 cis-element reporter, Attagene multiplex; actives raise or lower the signal
Chain of Nuclear respiratory factor 1 (Homo sapiens) (Q16656 whole entry, looked up): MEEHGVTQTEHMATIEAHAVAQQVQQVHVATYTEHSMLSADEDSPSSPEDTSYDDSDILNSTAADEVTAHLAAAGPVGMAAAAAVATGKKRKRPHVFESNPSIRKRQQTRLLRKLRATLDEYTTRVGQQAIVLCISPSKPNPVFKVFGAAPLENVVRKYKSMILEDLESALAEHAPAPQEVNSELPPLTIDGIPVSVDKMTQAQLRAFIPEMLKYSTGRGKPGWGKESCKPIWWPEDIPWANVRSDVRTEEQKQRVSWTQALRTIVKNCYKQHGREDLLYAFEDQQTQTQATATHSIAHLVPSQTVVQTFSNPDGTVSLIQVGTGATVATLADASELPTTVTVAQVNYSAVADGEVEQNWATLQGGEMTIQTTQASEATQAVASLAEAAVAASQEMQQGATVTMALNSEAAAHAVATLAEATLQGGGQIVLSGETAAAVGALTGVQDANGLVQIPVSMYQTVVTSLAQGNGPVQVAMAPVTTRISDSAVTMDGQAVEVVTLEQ
Summary of the method: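 HepG2 cells transiently transfected with multiple cis-regulated reporter units, exposed 24 h. Reporter mRNAs measured by RT-PCR, fluorescent labelling, HpaI digestion and capillary electrophoresis; bidirectional fitting against DMSO.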

[2] = ATG_NFI_CIS: Attagene CIS-FACTORIAL HepG2 Assay for human Nuclear Factor I (NFI) (AID 2282989); conditions: HepG2 cis-regulatory reporter, NFI response element transcription; actives raise or lower the signal
Summary of the method: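 Read-out: reporter mRNA via RT-PCR plus capillary electrophoresis with fluorescence detection. Transiently transfected HepG2 (endogenous TF activity on cis promoters), 24 h compound exposure; gain or loss of signal fitted against DMSO.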

[3] = biological target: Myc proto-oncogene protein (Homo sapiens) (UniProt P01106); assay: ATG_Myc_CIS: Attagene CIS-FACTORIAL HepG2 Assay for human Myelocytomatosis (Myc) Proto-Oncogene Transcription Factor (AID 2282990); conditions: HepG2, Attagene cis-reporter transcription factor activity; actives raise or lower the signal
Chain of Myc proto-oncogene protein (Homo sapiens) (P01106 whole entry, looked up): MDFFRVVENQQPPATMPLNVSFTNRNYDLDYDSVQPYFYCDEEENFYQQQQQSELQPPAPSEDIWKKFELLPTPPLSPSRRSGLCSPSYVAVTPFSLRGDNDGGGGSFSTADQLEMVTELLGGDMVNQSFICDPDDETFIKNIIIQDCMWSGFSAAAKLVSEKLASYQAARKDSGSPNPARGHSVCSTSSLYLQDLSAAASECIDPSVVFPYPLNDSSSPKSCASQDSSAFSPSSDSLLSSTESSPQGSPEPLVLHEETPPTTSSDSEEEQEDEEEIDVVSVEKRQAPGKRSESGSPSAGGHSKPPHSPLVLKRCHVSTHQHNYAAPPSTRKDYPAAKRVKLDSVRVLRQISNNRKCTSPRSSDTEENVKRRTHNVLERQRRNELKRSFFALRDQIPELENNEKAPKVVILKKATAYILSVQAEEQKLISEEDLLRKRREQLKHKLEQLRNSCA
Summary of the method: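 Cells of the HepG2 human liver line bear multiple cis-driven reporter transcription units. Reporter mRNA after 24 h exposure is reverse-transcribed, amplified, labelled and resolved by capillary electrophoresis, with gain- or loss-of-signal fitting relative to DMSO.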

[4] = ATG_NF_kB_CIS: Attagene CIS-FACTORIAL HepG2 Assay for human Nuclear Factor Kappa B (NF-kB) (AID 2282991); conditions: HepG2 Attagene cis-factorial NF-kB reporter mRNA; actives raise or lower the signal
Summary of the method: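 HepG2 cells transfected with cis-promoter-driven reporter units, so endogenous transcription factor activity is measured. Reporter mRNA quantified 24 h after dosing by RT-PCR and capillary electrophoresis, with bidirectional fitting against DMSO.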

[5] = ATG_NRF2_ARE_CIS: Attagene CIS-FACTORIAL HepG2 Assay for human Nuclear Factor Erythroid 2 Related Factor 2 (NFR2) response to Antioxidant Response Elements (ARE) (AID 2282992); conditions: HepG2 Attagene ARE/NRF2 reporter, transcription factor activity; actives raise or lower the signal;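 as to AC50: reporter mRNA level measured by RT-PCR and capillary electrophoresis fluorescence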
Summary of the method: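 Readout: reporter mRNA quantified by RT-PCR plus FAM-labelled primer extension, HpaI digestion and capillary electrophoresis, 24 h after dosing transfected HepG2 cells. Gain or loss of signal is fitted bidirectionally against DMSO baseline.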

[6] = ATG_Oct_MLP_CIS: Attagene CIS-FACTORIAL HepG2 Assay for human Octamer-Binding Transcription Factor (Oct) (AID 2282993); conditions: HepG2 Attagene cis-factorial Oct reporter, mRNA; actives raise or lower the signal
Summary of the method: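 Read-out: reporter mRNA via RT-PCR plus capillary electrophoresis of 6-FAM-labelled fragments. Transiently transfected HepG2, 24 h exposure, endogenous TF activity on cis elements. Gain or loss of signal fitted relative to DMSO.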

[7] = biological target: Cellular tumor antigen p53 (Homo sapiens) (UniProt P04637); assay: ATG_p53_CIS: Attagene CIS-FACTORIAL HepG2 Assay for human p53 Transcription Factor (AID 2282994); conditions: HepG2 p53 cis-element reporter, Attagene mRNA; actives raise or lower the signal
Chain of Cellular tumor antigen p53 (Homo sapiens) (P04637 whole entry, looked up): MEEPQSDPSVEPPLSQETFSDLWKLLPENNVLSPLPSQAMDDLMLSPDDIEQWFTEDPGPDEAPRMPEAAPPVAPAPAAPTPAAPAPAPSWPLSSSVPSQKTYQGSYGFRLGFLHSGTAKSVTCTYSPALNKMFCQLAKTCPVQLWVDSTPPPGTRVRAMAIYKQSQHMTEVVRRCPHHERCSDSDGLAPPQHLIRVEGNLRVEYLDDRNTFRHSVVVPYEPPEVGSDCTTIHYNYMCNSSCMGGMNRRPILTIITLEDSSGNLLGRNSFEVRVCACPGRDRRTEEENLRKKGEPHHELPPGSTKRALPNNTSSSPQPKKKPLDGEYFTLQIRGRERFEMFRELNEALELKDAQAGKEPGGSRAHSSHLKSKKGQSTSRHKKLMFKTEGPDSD
Summary of the method: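 Read-out: reporter mRNA by RT-PCR plus capillary electrophoresis with fluorescence detection. Human HepG2 liver cells carried transfected multi-reporter cis-element constructs, dosed 24 h. Gain or loss of signal fitted bidirectionally against DMSO control.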

[8] = BSK_3C_TissueFactor: BioMAP Diversity Plus: 3C Assay for Tissue Factor Biomarker Activity (AID 2282997); conditions: BioMAP 3C HUVEC, tissue factor biomarker readout; actives raise or lower the signal
Summary of the method: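 In this endothelial system, HUVEC are treated for 24 h and Tissue Factor is assessed by ELISA, normalised to DMSO.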

[9] = BSK_3C_uPAR: BioMAP Diversity Plus: 3C Assay for Urokinase-type plasminogen activator receptor (uPAR) Biomarker Activity (AID 2282998); conditions: BioMAP 3C HUVEC, uPAR biomarker ELISA; actives raise or lower the signal
Summary of the method: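 HUVEC primary cells; 24 h post-dose; uPAR by ELISA; gain or loss of signal fitted bidirectionally vs DMSO baseline.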

[10] = BSK_4H_Eotaxin3: BioMAP Diversity Plus: 4H Assay for Eotaxin 3 Biomarker Activity (AID 2283000); conditions: primary human endothelial cells (HUVEC); actives raise or lower the signal;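 as to outcome: CCL26 protein level quantified by ELISA in parallel with SRB cytotoxicity check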
Summary of the method: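 ELISA quantitation of CCL26 (Eotaxin-3) protein from chemically dosed human vascular endothelial cells at 24 h; increases and decreases both scored relative to DMSO-treated baseline.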

[11] = biological target: human Peroxisome Proliferator-activated Receptor delta (PPARd), PPARD (gene 5467) (UniProt Q03181); assay: ATG_PPARd_TRANS: Attagene TRANS-FACTORIAL HepG2 Assay for human Peroxisome Proliferator-activated Receptor delta (PPARd) (AID 2283002; active = hit-call score of the fitted dose curve at least 0.9, where 1 is the maximum)
Chain of human Peroxisome Proliferator-activated Receptor delta (PPARd), PPARD (gene 5467) (Q03181 whole entry, looked up): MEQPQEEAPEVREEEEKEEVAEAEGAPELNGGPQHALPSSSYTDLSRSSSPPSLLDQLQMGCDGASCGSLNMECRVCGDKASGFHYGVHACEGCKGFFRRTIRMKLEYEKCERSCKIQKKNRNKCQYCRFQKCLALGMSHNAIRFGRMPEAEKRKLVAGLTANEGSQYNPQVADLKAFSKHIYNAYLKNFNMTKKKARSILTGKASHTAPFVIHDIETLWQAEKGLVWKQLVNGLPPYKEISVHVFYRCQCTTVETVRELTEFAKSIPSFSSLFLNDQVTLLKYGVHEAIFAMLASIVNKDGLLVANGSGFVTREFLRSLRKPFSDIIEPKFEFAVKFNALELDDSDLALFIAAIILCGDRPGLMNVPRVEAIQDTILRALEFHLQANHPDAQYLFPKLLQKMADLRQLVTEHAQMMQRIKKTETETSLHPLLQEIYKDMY
Summary of the method: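 Cell-based TRANS reporter: HepG2, transient MRTU transfection, 24 h exposure. Readout = reporter mRNA (RT-PCR/CE, 6-FAM). Gain-of-signal fit vs DMSO control.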

[12] = read-out: Intercellular Adhesion Molecule 1 (ICAM1), ICAM1 (gene 3383); assay: BSK_3C_ICAM1: BioMAP Diversity Plus: 3C Assay for Intercellular Adhesion Molecule 1 (ICAM1) Biomarker Activity (AID 2283003); conditions: primary human endothelial cells (HUVEC); actives raise or lower the signal
Summary of the method: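 ELISA read-out of ICAM-1; HUVEC (primary human), 3C system, 24 h post-dosing; bidirectional fit vs DMSO baseline.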

[13] = biological target: Peroxisome proliferator-activated receptor gamma (Homo sapiens) (UniProt P37231); assay: ATG_PPARg_TRANS: Attagene TRANS-FACTORIAL HepG2 Assay for human Peroxisome Proliferator-activated Receptor-gamma (PPARg) (AID 2283007; active = hit-call score of the fitted dose curve at least 0.9, where 1 is the maximum)
Chain of Peroxisome proliferator-activated receptor gamma (Homo sapiens) (P37231 whole entry, looked up, the tested form may be a part): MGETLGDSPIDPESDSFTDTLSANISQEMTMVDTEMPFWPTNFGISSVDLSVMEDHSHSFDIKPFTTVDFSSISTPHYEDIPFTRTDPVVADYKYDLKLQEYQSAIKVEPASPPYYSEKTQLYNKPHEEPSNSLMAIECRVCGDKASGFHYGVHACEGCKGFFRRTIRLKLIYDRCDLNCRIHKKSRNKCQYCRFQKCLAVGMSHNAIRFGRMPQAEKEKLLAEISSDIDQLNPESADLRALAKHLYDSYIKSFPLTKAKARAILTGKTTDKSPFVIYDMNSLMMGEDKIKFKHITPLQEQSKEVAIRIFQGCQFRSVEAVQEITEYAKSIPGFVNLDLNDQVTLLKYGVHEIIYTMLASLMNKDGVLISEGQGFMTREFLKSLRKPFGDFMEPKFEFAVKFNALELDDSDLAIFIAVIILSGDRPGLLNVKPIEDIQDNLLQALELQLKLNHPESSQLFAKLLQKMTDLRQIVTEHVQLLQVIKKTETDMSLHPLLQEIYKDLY
Summary of the method: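 HepG2 cells are transiently transfected with GAL4-UAS reporter units driven by chimeric NR-Gal4 fusions and dosed for 24 h. Reporter mRNA is quantified by RT-PCR, 6-FAM labelling, HpaI digestion and capillary electrophoresis. Induction is scored against DMSO.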

[14] = biological target: Nuclear receptor subfamily 1 group I member 2 (Homo sapiens) (UniProt O75469); assay: ATG_PXR_TRANS: Attagene TRANS-FACTORIAL HepG2 Assay for human Pregnane X Receptor (PXR) (AID 2283008; active = hit-call score of the fitted dose curve at least 0.9, where 1 is the maximum)
Chain of Nuclear receptor subfamily 1 group I member 2 (Homo sapiens) (O75469 whole entry, looked up, the tested form may be a part): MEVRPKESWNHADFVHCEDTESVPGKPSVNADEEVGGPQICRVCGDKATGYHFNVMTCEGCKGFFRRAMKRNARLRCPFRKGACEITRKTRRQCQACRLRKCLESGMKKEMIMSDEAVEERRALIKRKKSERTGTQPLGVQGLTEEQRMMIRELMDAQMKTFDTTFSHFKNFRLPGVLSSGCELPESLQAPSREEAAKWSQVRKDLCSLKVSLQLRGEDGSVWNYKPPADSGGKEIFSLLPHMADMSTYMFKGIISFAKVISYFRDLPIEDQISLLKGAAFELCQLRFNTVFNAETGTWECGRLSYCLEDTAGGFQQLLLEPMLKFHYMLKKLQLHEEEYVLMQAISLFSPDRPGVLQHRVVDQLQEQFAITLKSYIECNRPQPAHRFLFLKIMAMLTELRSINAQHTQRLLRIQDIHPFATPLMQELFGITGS
Summary of the method: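 Trans-factorial format: exogenous NR-Gal4 fusion activity, not endogenous factor, in transfected human HepG2 liver cells. After 24 h dosing, RNA isolated, reverse-transcribed, amplified and resolved by capillary electrophoresis; induction scored versus DMSO.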

[15] = BSK_3C_VCAM1: BioMAP Diversity Plus: 3C Assay for Vascular cell adhesion molecule 1 (VCAM1) Biomarker Activity (AID 2282999); conditions: BioMAP 3C HUVEC, VCAM1 ELISA, cytokine-stimulated; actives raise or lower the signal
Summary of the method: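 Activity fitted in both directions relative to DMSO, with ELISA measurement of the surface marker on primary HUVEC (3C) at 24 h post-treatment; parallel SRB staining (0.1% SRB, TCA-fixed, 560 nm) flagged overt cytotoxicity.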

[16] = biological target: human Peroxisome Proliferator-activated Receptor alpha (PPARa), PPARA (gene 5465) (UniProt Q07869); assay: ATG_PPARa_TRANS: Attagene TRANS-FACTORIAL HepG2 Assay for human Peroxisome Proliferator-activated Receptor alpha (PPARa) (AID 2283001; active = hit-call score of the fitted dose curve at least 0.9, where 1 is the maximum)
Chain of human Peroxisome Proliferator-activated Receptor alpha (PPARa), PPARA (gene 5465) (Q07869 whole entry, looked up, the tested form may be a part): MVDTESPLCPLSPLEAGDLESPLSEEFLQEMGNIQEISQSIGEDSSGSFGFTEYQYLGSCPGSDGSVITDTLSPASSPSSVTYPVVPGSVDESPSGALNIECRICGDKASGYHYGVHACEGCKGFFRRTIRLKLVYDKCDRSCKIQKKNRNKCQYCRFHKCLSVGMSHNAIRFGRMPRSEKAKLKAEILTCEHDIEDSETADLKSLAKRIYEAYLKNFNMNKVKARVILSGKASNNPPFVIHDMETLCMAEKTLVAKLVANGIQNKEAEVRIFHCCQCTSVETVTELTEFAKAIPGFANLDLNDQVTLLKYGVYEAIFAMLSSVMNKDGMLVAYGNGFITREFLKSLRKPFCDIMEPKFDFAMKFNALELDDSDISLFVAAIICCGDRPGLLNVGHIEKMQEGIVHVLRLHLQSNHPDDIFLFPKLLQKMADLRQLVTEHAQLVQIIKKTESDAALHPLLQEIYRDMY
Summary of the method: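 Transfected HepG2 cells treated with test chemical for 24 h. RNA isolated, reverse-transcribed with oligo(dT), PCR-amplified, FAM-labelled and HpaI-digested. Fragments sized by capillary electrophoresis; gain-of-signal fit relative to DMSO.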

[17] = biological target: Retinoic acid receptor alpha (Homo sapiens) (UniProt P10276); assay: ATG_RARa_TRANS: Attagene TRANS-FACTORIAL HepG2 Assay for human Retinoic Acid Receptor alpha (RARa) (AID 2283005; active = hit-call score of the fitted dose curve at least 0.9, where 1 is the maximum)
Chain of Retinoic acid receptor alpha (Homo sapiens) (P10276 whole entry, looked up, the tested form may be a part): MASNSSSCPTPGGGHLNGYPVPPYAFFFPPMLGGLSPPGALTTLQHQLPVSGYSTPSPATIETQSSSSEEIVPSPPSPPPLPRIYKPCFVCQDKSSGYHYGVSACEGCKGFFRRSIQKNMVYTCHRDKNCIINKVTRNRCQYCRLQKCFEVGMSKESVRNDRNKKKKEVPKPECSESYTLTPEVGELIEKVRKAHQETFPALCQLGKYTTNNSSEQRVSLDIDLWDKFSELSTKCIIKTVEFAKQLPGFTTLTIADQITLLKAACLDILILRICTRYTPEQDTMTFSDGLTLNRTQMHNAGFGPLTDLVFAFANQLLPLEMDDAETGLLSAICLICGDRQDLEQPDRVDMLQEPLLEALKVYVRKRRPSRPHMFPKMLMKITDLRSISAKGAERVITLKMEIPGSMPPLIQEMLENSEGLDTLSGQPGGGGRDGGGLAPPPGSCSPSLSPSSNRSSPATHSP
Summary of the method: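 Reporter transcripts, measured by RT-PCR with fluorescent labeling and capillary electrophoresis after 24 h dosing, reflect activity of an exogenous human RARa–GAL4 fusion in transiently transfected HepG2. Fitted for increase relative to DMSO.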

[18] = BSK_3C_Proliferation: Cell Proliferation Assessment in the BioMAP Diversity Plus: 3C Assay (AID 2283006); conditions: primary human endothelial cells (HUVEC);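 as to AC50: potency may reflect either rise or fall in cell number versus DMSO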
Summary of the method: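 HUVEC, sub-confluent; 48 h chemical exposure; 10% TCA fix, 0.1% SRB stain, A560 total protein. Gain or loss of signal fitted both directions vs DMSO control.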

[19] = biological target: human RAR-related Orphan Receptor beta (RORb), RORB (gene 6096) (UniProt Q92753); assay: ATG_RORb_TRANS: Attagene TRANS-FACTORIAL HepG2 Assay for human RAR-related Orphan Receptor beta (RORb) (AID 2283010; active = hit-call score of the fitted dose curve at least 0.9, where 1 is the maximum)
Chain of human RAR-related Orphan Receptor beta (RORb), RORB (gene 6096) (Q92753 whole entry, looked up, the tested form may be a part): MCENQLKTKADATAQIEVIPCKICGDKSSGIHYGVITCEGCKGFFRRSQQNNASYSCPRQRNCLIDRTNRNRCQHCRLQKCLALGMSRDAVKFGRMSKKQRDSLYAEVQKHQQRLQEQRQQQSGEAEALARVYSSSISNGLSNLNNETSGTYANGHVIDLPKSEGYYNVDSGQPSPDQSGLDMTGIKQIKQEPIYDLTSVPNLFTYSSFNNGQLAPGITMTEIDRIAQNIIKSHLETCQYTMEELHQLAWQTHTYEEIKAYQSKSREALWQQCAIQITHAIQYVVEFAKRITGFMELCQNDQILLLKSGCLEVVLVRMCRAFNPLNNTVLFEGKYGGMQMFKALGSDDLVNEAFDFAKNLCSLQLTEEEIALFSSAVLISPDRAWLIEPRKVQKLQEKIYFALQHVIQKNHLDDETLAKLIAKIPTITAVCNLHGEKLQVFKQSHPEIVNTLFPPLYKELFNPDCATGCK
Summary of the method: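 HepG2, transient MRTU transfection (GAL4-UAS reporters, exogenous NR-Gal4 chimeras); 24 h compound exposure; total RNA → RT-PCR → 6-FAM primer extension → HpaI digest → CE fluorescence. Positive direction vs DMSO baseline.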

[20] = biological target: human Retinoic Acid Receptor beta (RARb), RARB (gene 5915) (UniProt P10826); assay: ATG_RARb_TRANS: Attagene TRANS-FACTORIAL HepG2 Assay for human Retinoic Acid Receptor beta (AID 2283004; active = hit-call score of the fitted dose curve at least 0.9, where 1 is the maximum)
Chain of human Retinoic Acid Receptor beta (RARb), RARB (gene 5915) (P10826 whole entry, looked up, the tested form may be a part): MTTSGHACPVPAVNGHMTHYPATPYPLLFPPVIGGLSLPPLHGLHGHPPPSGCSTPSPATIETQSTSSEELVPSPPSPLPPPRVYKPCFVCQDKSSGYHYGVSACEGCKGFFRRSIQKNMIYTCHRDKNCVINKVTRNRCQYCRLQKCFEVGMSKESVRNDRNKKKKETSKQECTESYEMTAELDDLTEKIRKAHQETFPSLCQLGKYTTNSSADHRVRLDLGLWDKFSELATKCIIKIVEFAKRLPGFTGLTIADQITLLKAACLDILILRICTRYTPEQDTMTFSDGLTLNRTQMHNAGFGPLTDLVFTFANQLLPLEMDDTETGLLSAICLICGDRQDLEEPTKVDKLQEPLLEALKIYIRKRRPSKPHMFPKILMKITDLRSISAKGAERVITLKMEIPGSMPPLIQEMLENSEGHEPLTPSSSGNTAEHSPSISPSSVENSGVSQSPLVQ
Summary of the method: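 Fluorescent capillary-electrophoresis detection of GAL4-UAS reporter mRNA defines the endpoint, with induction over DMSO-treated wells scored as activity. Transiently transfected human hepatoma HepG2 cells expressing exogenous NR–Gal4 proteins are exposed to test chemicals for 24 h.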

CC(C)(C)C(O)(CCc1ccc(Cl)cc1)Cn1cncn1 (stereo not drawn)
outcome [1]: inactive
outcome [2]: inactive
outcome [3]: inactive
outcome [4]: inactive
AC50 [5]: 88.8 µM (active)
outcome [6]: inactive
outcome [7]: inactive
outcome [8]: inactive
outcome [9]: inactive
outcome [10]: inactive
outcome [11]: inactive
outcome [12]: inactive
outcome [13]: inactive
AC50 [14]: 0.977 µM (active)

O=[N+]([O-])c1ccc(Oc2ccc(Cl)cc2Cl)cc1
outcome [1]: inactive
outcome [2]: inactive
outcome [3]: inactive
outcome [4]: inactive
outcome [5]: inactive
outcome [6]: inactive
outcome [8]: inactive
AC50 [9]: 9.38 µM (active)
outcome [15]: inactive
AC50 [10]: 33.6 µM (active)
outcome [16]: inactive
outcome [11]: inactive
outcome [12]: inactive
AC50 [13]: 14.3 µM (active)
AC50 [14]: 9.58 µM (active)

Nc1ccc(Oc2ccc(N)cc2)cc1
outcome [1]: inactive
outcome [2]: inactive
outcome [3]: inactive
outcome [4]: inactive
outcome [5]: inactive
outcome [6]: inactive
outcome [8]: inactive
outcome [9]: inactive
outcome [15]: inactive
outcome [10]: inactive
outcome [16]: inactive
outcome [12]: inactive
outcome [17]: inactive
outcome [18]: inactive
outcome [13]: inactive

Cn1cc(-c2ccccc2)c(=O)c(-c2cccc(C(F)(F)F)c2)c1
AC50 [1]: 100 µM (active)
outcome [2]: inactive
outcome [3]: inactive
AC50 [4]: 100 µM (active)
AC50 [5]: 44.2 µM (active)
outcome [6]: inactive
outcome [8]: inactive
outcome [9]: inactive
outcome [10]: inactive
outcome [11]: inactive
outcome [12]: inactive
outcome [13]: inactive
AC50 [14]: 4.04 µM (active)

Clc1ccccc1Cl
outcome [1]: inactive
outcome [2]: inactive
outcome [3]: inactive
outcome [4]: inactive
outcome [5]: inactive
outcome [6]: inactive
outcome [8]: inactive
outcome [9]: inactive
outcome [15]: inactive
outcome [10]: inactive
outcome [16]: inactive
outcome [12]: inactive
outcome [18]: inactive
outcome [13]: inactive

COP(=S)(OC)SCN1C(=O)c2ccccc2C1=O
outcome [1]: inactive
outcome [2]: inactive
outcome [3]: inactive
outcome [4]: inactive
outcome [5]: inactive
outcome [6]: inactive
outcome [7]: inactive
AC50 [8]: 7.76 µM (active)
outcome [9]: inactive
outcome [15]: inactive
outcome [10]: inactive
outcome [16]: inactive
outcome [11]: inactive
outcome [12]: inactive
outcome [13]: inactive
outcome [14]: inactive

CO[C@@H]1[C@H](OC(=O)NC(=O)CCl)CC[C@]2(CO2)[C@H]1[C@@]1(C)O[C@@H]1CC=C(C)C
outcome [1]: inactive
outcome [2]: inactive
outcome [3]: inactive
outcome [4]: inactive
AC50 [5]: 4.98 µM (active)
AC50 [6]: 40.5 µM (active)
outcome [7]: inactive
AC50 [8]: 3.62 µM (active)
outcome [9]: inactive
AC50 [10]: 4.41 µM (active)
outcome [16]: inactive
outcome [11]: inactive
outcome [12]: inactive
AC50 [18]: 0.00962 µM (active)
outcome [13]: inactive
outcome [14]: inactive
outcome [19]: inactive

c1ccc2c(c1)-c1cccc3cccc-2c13
outcome [1]: inactive
outcome [2]: inactive
outcome [3]: inactive
outcome [4]: inactive
outcome [5]: inactive
outcome [6]: inactive
outcome [7]: inactive
AC50 [8]: 0.669 µM (active)
outcome [9]: inactive
outcome [10]: inactive
outcome [16]: inactive
outcome [11]: inactive
outcome [12]: inactive
outcome [20]: inactive
outcome [17]: inactive
outcome [18]: inactive
outcome [13]: inactive
outcome [14]: inactive
outcome [19]: inactive
